These results are taken from paper PMC10313818.

The target in test [1] is 60 kDa heat shock protein, mitochondrial (UniProt P10809). In words: cross-link between two proteins; cross-linking mass spectrometry.
A further test addresses ADP/ATP translocase 3 (UniProt P12236). In words: cross-link between two proteins; co-fractionation; cross-linking mass spectrometry.

Sequence of ADP/ATP translocase 3 (P12236 whole entry): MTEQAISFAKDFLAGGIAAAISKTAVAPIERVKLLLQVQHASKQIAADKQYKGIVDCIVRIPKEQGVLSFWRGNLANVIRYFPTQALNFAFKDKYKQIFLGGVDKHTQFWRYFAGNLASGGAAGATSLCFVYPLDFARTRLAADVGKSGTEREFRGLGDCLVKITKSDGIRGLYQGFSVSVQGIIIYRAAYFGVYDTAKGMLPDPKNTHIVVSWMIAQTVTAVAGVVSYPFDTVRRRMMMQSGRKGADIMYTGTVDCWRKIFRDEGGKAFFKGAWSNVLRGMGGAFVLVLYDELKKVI

Regarding Putative GTP-binding protein 6, O43824, the “listed as a hit” value in test [1] is recorded as “yes”.

For the substance ADP/ATP translocase 2, P05141, the “listed as a hit” value with ADP/ATP translocase 3 is “yes”.
